CRFBP-R2 agonist: agonists of human CRF-binding protein/CRF-R2 receptor complex; HEK293 CRF-R2/CRF-BP, calcium dye fluorescence (FLIPR); percent of saturating CRF peptide response; AID 588473; 350,000 tested, 0.46% active; activation, % at 13.2 µM;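 active means activation of at least 50%, plus an integration ratio under a set limit after plate pattern correction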
TPT1 inhibitor: inhibitors of Candida albicans tRNA 2'-phosphotransferase TPT1 | inhibition, % at 5 µM | recombinant caTPT1, FP RNA substrate dephosphorylation | 300,000 tested, 0.81% active;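 active means inhibition above the mean of all tested compounds plus 3 SD, set per screening campaign, cut at about 24% in these data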
IDE inh: cellular human IDE inhibition; P14735; HEK cells, FAbetaB cleavage, fluorescence polarization; inhibition, % at 5.59 µM; 320,000 tested, 0.41% active;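 active means percent inhibition above the average of all tested compounds plus 3 SD, set per screening campaign, cut at about 16% in these data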;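 further: IDE supplied by intact live HEK cells; FP after avidin binding of uncleaved biotin substrate so inhibition keeps polarization high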
IDE act: activators of human insulin-degrading enzyme in cells; HEK cells, FAbeta-B cleavage, fluorescence polarization; 0% vehicle, 100% cell-free pure enzyme wells; activation, % at 5.96 µM; 340,000 tested, 0.073% active;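 active means activation above the mean of all tested compounds plus 3 SD, set per screening campaign, cut at about 17% in these data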
CRFBP-R2 block: CRF-BP/CRF-R2 complex antagonism; HEK293 CRF-R2/CRF-BP, CRF-induced calcium fluorescence; inhibition, % at 11.8 µM; 350,000 tested, 0.59% active;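 active means inhibition of the ligand-induced calcium signal above about 50% at the single tested concentration, limit read from the data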
Myeloid diff 2: myeloid differentiation induction. calls only at 10 µM. ER-HoxA9 myeloid progenitors, lysozyme-GFP differentiation, flow cytometry. 360,000 tested, 1% active. AID 624256;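 active means normalized GFP-positive differentiation at or above the plate's own cutoff, the solvent-only control mean plus 3 SD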;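 further: cells exposed to compound for four days before flow analysis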
Myeloid diff: compounds promoting myeloid differentiation. 2,300 tested, 2% active. ER-HoxA9 myeloid progenitors, GFP/Mac1 double-positive flow. shares compounds with Myeloid diff 2. AID 651706. calls only;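 active means share of green or green-and-red cells above 9 and 9% in run 1 or 4 and 3% in run 2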
GFP autofluor: flagged as fluorescent in myeloid differentiation counter-screen | shares compounds with Myeloid diff 2 | ER-HoxA9 myeloid progenitors, no estrogen, GFP autofluorescence flow cytometry; vehicle wells 0%, positive control 100% | fluorescence response, % (concentration not given with the values) | 2,300 tested, 7.4% active | AID 651707;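 active means over 5% cells positive for green fluorescent reporter, or over 2% positive for both it and APC stain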
Calls only; 0 = inactive; - = no result shown; + = active, no number. Most compounds without a hit are left out; they make up all but 2.6% or so of the library.

SMILES	CRFBP-R2 agonist	TPT1 inhibitor	IDE inh	IDE act	CRFBP-R2 block	Myeloid diff 2	Myeloid diff	GFP autofluor
O=C(Nc1nccs1)C1CCCN(S(=O)(=O)c2cccc3cccnc23)C1 (stereo not given)	0	0	0	0	0	0	0	0
COCCCNC(=O)c1ccc(Cn2c(=O)c3ccccc3n(Cc3ccccc3C#N)c2=O)cc1	0	0	0	0	0	+	0	0
Cc1ccccc1C(=O)N1CCN(c2ccc(NC(=O)c3ccccc3[N+](=O)[O-])cc2)CC1	0	0	0	0	0	0	-	-
Cc1cccc(C)c1NC(=O)Cn1nc(-c2ccc(Cl)s2)ccc1=O	0	0	0	0	0	0	-	-
CCCC(=O)c1c(NCCO)cc(C)oc1=O	0	0	0	0	0	0	-	-
O=C(CN1C(=O)C2CCCCC2C1=O)N1CCN(c2ccc(F)cc2)CC1 (stereo not given)	0	0	0	0	0	+	0	0
Cc1ccc2c(c1)CCCN2CC(=O)N(C)c1c(N)n(Cc2ccccc2)c(=O)[nH]c1=O	0	-	0	0	0	0	0	0
N#C/C(=C\c1ccc(-c2ccc([N+](=O)[O-])cc2)o1)C(=O)Nc1nc(-c2cccs2)cs1	0	0	0	0	0	+	0	0
COc1ccc(NC(=O)c2cccc(S(=O)(=O)N3CCCCCC3)c2)cc1	0	0	0	0	0	0	-	-
O=C(O)c1cccc(NC2=C(Cl)C(=O)c3ccccc3C2=O)c1	0	-	-	0	0	+	0	0
O=C(O)C(Cc1ccccc1)N1C(=O)/C(=C/c2cccnc2)SC1=S (stereo not given)	0	0	0	0	0	0	-	-
O=C(NCCCn1ccnc1)c1ccc(N2CCCCC2)c([N+](=O)[O-])c1	0	0	0	0	0	0	-	-
Cc1ccc(O)c(NC(=O)CSc2ccc(Cl)cc2)c1	0	0	0	0	0	0	0	0
O=C(CSc1ncnc2nc[nH]c12)c1ccc2ccccc2c1	0	0	0	0	0	+	0	0
COc1ccc(C(=O)Nn2cnc3scc(-c4cccs4)c3c2=O)c(O)c1	0	0	0	0	0	0	0	0
CC(CNC(=O)C1CCCCC1)NC(=O)C1CCCCC1 (stereo not given)	0	0	0	0	0	+	0	0
CCN(CC)C(=O)C1=C(C)N(CCCN2CCCC2=O)C(=O)C(CC(=O)NCc2ccco2)C1 (stereo not given)	0	-	-	-	0	0	0	0
COCCCNCCCCOc1ccccc1-c1ccccc1	0	0	0	0	0	0	0	0
COc1cccc(NC(=O)N(C)C[C@H]2Oc3cc(Br)ccc3S(=O)(=O)N([C@H](C)CO)C[C@H]2C)c1	0	-	-	-	0	0	-	-
O=C(CSc1nnc(-c2ccccc2Br)o1)N1CCN(C(=O)c2ccco2)CC1	0	0	0	0	0	0	0	0
Cc1ccc(N=Cc2c(O)c3ccccc3n(C)c2=O)cc1	0	-	-	0	0	0	-	-
N#Cc1cc(C(=O)c2cc(Cl)ccc2O)cn(-c2ccccc2)c1=O	0	0	0	0	0	0	-	-
CC(C)CNC(=O)c1ccccc1C(=O)NC1(C(=O)NCC(C)C)CCCC1	0	-	-	0	0	0	-	-
O=S(=O)(NCCc1ccccc1)c1cccs1	0	0	0	0	0	0	-	-
CC(C)(C)NC(=O)C(c1ccc(-c2ccccc2)cc1)N(C[C@H]1CC[C@@H]([C@@H]2CC[C@H](CO)O2)O1)C(=O)c1ccc(C(C)(C)C)cc1 (stereo not given in full)	0	-	-	0	0	0	0	0
SMILES	CRFBP-R2 agonist	TPT1 inhibitor	IDE inh	IDE act	CRFBP-R2 block	Myeloid diff 2	Myeloid diff	GFP autofluor
Cc1cccc(NC(=O)c2ccc(NS(=O)(=O)c3cccc4cccnc34)cc2)c1	0	-	-	0	0	0	0	0
O=C(NCc1ccncc1)C1Cc2c(-c3ccccc3Oc3ccccc3)ccnc2O1 (stereo not given)	-	-	-	-	-	0	-	-
CC1CCCC(NC(=O)COC(=O)c2cc(S(=O)(=O)N3CCOCC3)ccc2F)C1C (stereo not given)	0	-	0	0	0	0	-	-
Cc1ccc(C(=O)OCCc2c(C)[nH]n(-c3ccccc3)c2=O)cc1	0	0	0	0	0	0	0	0
CCOc1ccc(C(=O)NCC(=O)OCc2c(F)cccc2Cl)cc1OCC	0	0	0	0	0	0	0	0
CCOC(=O)C1=C(COC(=O)Cc2ccccc2)NC(=O)NC1C (stereo not given)	0	0	0	0	0	0	-	-
Cc1ccc(-n2c(=O)cc(N3CCCCCC3)[nH]c2=O)cc1	0	0	0	0	0	0	-	-
Fc1ccc(C(c2nnnn2C2CCCC2)N2CCN(Cc3ccncc3)CC2)cc1 (stereo not given)	0	0	0	0	0	+	0	0
O=C(C1CCCN(S(=O)(=O)c2cccc3nonc23)C1)N1CCN(c2ccccc2Cl)CC1 (stereo not given)	0	0	0	0	0	0	-	-
Cc1ccccc1COc1cccn2c(N(C)C(=O)CCC3CCCC3)c(C)nc12	-	-	-	-	-	0	-	-
CC(=O)N(Cc1c(C)nn(-c2ccccc2)c1Cl)c1ccc(Cl)cc1	0	0	0	0	0	0	-	-
Cc1cc(OC(C)C(=O)NCc2ccccn2)c2c(C)c(C)c(=O)oc2c1 (stereo not given)	0	0	0	0	0	0	-	-
CN1C(=S)N(c2cccnc2)C(=O)/C1=C\c1ccc(N(C)C)cc1	0	-	-	0	0	+	0	0
COCCn1c(N)c(C#N)c2nc3ccccc3nc21	0	0	0	0	0	0	-	-
CCOC(=O)c1c(-c2ccc(OC)cc2)csc1NC(=O)CSc1ncnc2sccc12	0	0	0	0	0	0	0	0
O=C(Nc1ncccc1O)c1ccc(S(=O)(=O)Nc2ccccc2)cc1	0	0	0	0	0	+	0	0
Cc1nn(C(=O)c2ccc([N+](=O)[O-])cc2)c(C)c1Br	0	0	0	0	0	+	0	0
N=C(N)SCc1nc2ccccc2c(=O)n1-c1ccccc1Cl	0	0	0	0	0	0	-	-
CCOc1cccc(-c2c(C(=O)N/N=C/c3ccco3)nnn2-c2nonc2N)c1	0	0	0	0	0	0	-	-
CC1CCN(C(=O)CCNS(=O)(=O)c2ccc3c(c2)oc(=O)n3C)CC1	0	0	0	0	0	0	-	-
O=c1[nH]c(SCc2nc3c(cnn3-c3ccccc3)c(=O)[nH]2)nc2ccccc12	0	-	-	0	0	+	0	0
CC1(c2ccc3c(c2)OCCO3)NC(=O)N(CC(=O)Nc2ccccc2)C1=O (stereo not given)	0	-	0	0	0	0	-	-
CCC(C)N(C(=O)Cn1nnc2ccccc21)C(C(=O)NCc1ccco1)c1cccc(OC)c1 (stereo not given)	0	0	0	0	0	0	0	0
